Test results published in PubChem BioAssay AID1159580 (chemical genetic matrix, 2015).
Values joined by “and” are separate entries in the source; they are usually repeats but may differ in a detail not shown here. Equal entries are not always repeated. Screen size: about 5,500 compounds; about 2,000 (36%) were called active. Roughly 18% stayed inconclusive and do not appear here. Rule as the data show it: active = normalized growth mostly below about 0.91 (no sharp cut-off); inconclusive = no clear call, values can overlap the other calls; inactive = mostly above about 0.92. The list shows a part of the results.

Assay: chemical genetic growth profiling, strain panel (AID 1159580);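 also: tested at 20 µM; growth read once vehicle control cultures reached saturation at 30 °C; 1 = growth at the plate median or of vehicle wells; lower values mean less growth of the strain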
Details: S. cerevisiae deletion strains, growth OD

Measured: normalized growth

O=C(CCCN1CCC2(CC1)C(=O)NCN2c1ccccc1)c1ccc(F)cc1
inactive: locus YAL021C, strain ccr4, stronger effect = lower value 0.956 | locus YAL026C, strain drs2, stronger effect = lower value 0.981 | locus YAL030W, strain snc1, stronger effect = lower value 0.983 | locus YAL040C, strain CLN3, stronger effect = lower value 0.989 | locus YBL061C, strain skt5, stronger effect = lower value 0.979 | locus YBR009C, strain hhf1, stronger effect = lower value 1.02 | locus YBR021W, strain FUR4, stronger effect = lower value 1 | locus YBR023C, strain chs3, stronger effect = lower value 0.995 | locus YBR171W, strain sec66, stronger effect = lower value 0.965 | locus YBR229C, strain ROT2, stronger effect = lower value 0.964 | locus YBR231C, strain swc5, stronger effect = lower value 1.04 | locus YBR279W, strain paf1, stronger effect = lower value 0.983 | locus YCL016C, strain dcc1, stronger effect = lower value 0.975 | locus YCL029C, strain bik1, stronger effect = lower value 0.995 | locus YCL061C, strain MRC1 (second series), stronger effect = lower value 0.999 | locus YCL061C, strain MRC1, stronger effect = lower value 0.981 | locus YCL069W, strain vba3, stronger effect = lower value 0.98 | locus YCR088W, strain abp1, stronger effect = lower value 0.982 | locus YDL005C, strain med2, stronger effect = lower value 0.961 | locus YDL035C, strain GPR1, stronger effect = lower value 0.992 | locus YDL040C, strain nat1, stronger effect = lower value 0.982 | locus YDL074C, strain BRE1, stronger effect = lower value 0.972 | locus YDL101C, strain DUN1, stronger effect = lower value 0.984 | locus YDL134C, strain PPH21, stronger effect = lower value 1.01 | locus YDL185W, strain tfp1, stronger effect = lower value 0.969 | locus YDL192W, strain arf1, stronger effect = lower value 0.997 | locus YDR001C, strain nth1, stronger effect = lower value 0.979 | locus YDR069C, strain doa4, stronger effect = lower value 0.946 | locus YDR101C, strain arx1, stronger effect = lower value 0.988 | locus YDR137W, strain rgp1, stronger effect = lower value 0.993 | locus YDR150W, strain NUM1, stronger effect = lower value 0.996 | locus YDR159W, strain sac3, stronger effect = lower value 0.998 | locus YDR162C, strain NBP2, stronger effect = lower value 0.999 | locus YDR195W, strain ref2 1.01 | locus YDR297W, strain sur2, stronger effect = lower value 0.981 | locus YDR318W, strain mcm21, stronger effect = lower value 0.993 | locus YDR334W, strain swr1, stronger effect = lower value 0.969 | locus YDR335W, strain msn5, stronger effect = lower value 0.966 | locus YDR363W, strain ESC2, stronger effect = lower value 0.999 | locus YDR388W, stronger effect = lower value 0.996 | locus YDR392W, strain spt3, stronger effect = lower value 0.881 | locus YDR502C, strain sam2, stronger effect = lower value 0.989 | locus YEL003W, strain gim4, stronger effect = lower value 0.991 | locus YEL037C, strain rad23, stronger effect = lower value 0.983 | locus YEL061C, strain CIN8 (second series), stronger effect = lower value 0.992 | locus YEL061C, strain CIN8, stronger effect = lower value 0.988 | locus YER002W, strain NOP16, stronger effect = lower value 0.993 | locus YER015W, strain faa2, stronger effect = lower value 1 | locus YER016W, strain bim1, stronger effect = lower value 0.936 | locus YER110C, stronger effect = lower value 0.99 | locus YER111C, strain swi4, stronger effect = lower value 0.966 | locus YER155C, strain BEM2 (second series), stronger effect = lower value 0.966 | locus YER155C, strain BEM2, stronger effect = lower value 1 | locus YER167W, strain BCK2, stronger effect = lower value 0.995 | locus YFR010W, strain ubp6, stronger effect = lower value 1 | locus YGL078C, strain dbp3, stronger effect = lower value 0.994 | locus YGL086W, strain mad1, stronger effect = lower value 0.988 | locus YGL167C, strain pmr1, stronger effect = lower value 0.922 | locus YGL173C, strain kem1, stronger effect = lower value 0.998 | locus YGL227W, strain vid30, stronger effect = lower value 0.993 | locus YGL240W, strain doc1, stronger effect = lower value 0.991 | locus YGL248W, strain PDE1, stronger effect = lower value 0.975 | locus YGL253W, strain hxk2, stronger effect = lower value 0.993 | locus YGR078C, strain PAC10, stronger effect = lower value 0.967 | locus YGR135W, strain pre9, stronger effect = lower value 0.997 | locus YGR229C, strain SMI1, stronger effect = lower value 0.994 and 0.978 | locus YGR252W, strain gcn5, stronger effect = lower value 0.96 | locus YHR013C, strain ard1, stronger effect = lower value 0.91 | locus YHR027C, strain rpn1, stronger effect = lower value 0.994 | locus YHR030C, strain SLT2, stronger effect = lower value 1 and 0.988 | locus YHR079C, strain IRE1 (second series), stronger effect = lower value 0.989 | locus YHR079C, strain IRE1, stronger effect = lower value 1.01 | locus YHR094C, strain hxt1, stronger effect = lower value 0.998 | locus YHR129C, strain ARP1, stronger effect = lower value 1 | locus YHR142W, strain chs7, stronger effect = lower value 0.964 | locus YHR200W, strain rpn10, stronger effect = lower value 0.987 | locus YIL066C, strain RNR3, stronger effect = lower value 0.972 | locus YIL073C, strain SPO22, stronger effect = lower value 1.07 | locus YIL125W, strain kgd1, stronger effect = lower value 0.984 | locus YIR030C, strain dcg1, stronger effect = lower value 0.994 | locus YJL092W, strain hpr5, stronger effect = lower value 0.974 | locus YJL095W, strain BCK1 (second series), stronger effect = lower value 0.982 | locus YJL095W, strain BCK1, stronger effect = lower value 0.968 and 1.01 | locus YJL115W, strain asf1, stronger effect = lower value 0.966 | locus YJL129C, strain trk1, stronger effect = lower value 0.949 | locus YJL134W, strain LCB3, stronger effect = lower value 1 | locus YJL154C, strain vps35, stronger effect = lower value 0.969 | locus YJL164C, strain tpk1, stronger effect = lower value 0.984 | locus YJL166W, strain qcr8, stronger effect = lower value 0.99 | locus YJL168C, strain set2, stronger effect = lower value 0.986 | locus YJL187C, strain SWE1 (second series), stronger effect = lower value 0.969 | locus YJR043C, strain POL32, stronger effect = lower value 0.997 | locus YJR066W, strain TOR1, stronger effect = lower value 0.938 | locus YJR075W, strain HOC1, stronger effect = lower value 0.985 and 0.996
